Screening results as filed in PubChem.
ERAP1 HTS inh = blocks human ERAP1 aminopeptidase activity | Q9NZ08 | inhibition, % at 10.7 µM | recombinant ERAP1, Leu-AMC fluorescence, 60 min | 340,000 tested, 0.15% active;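 active = mean replicate inhibition of at least 30%, or all replicates individually reaching that 30% level; inactive = mean below 30% and not every replicate reaching it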
SIRT5 inh = inhibitors of human sirtuin-5 desuccinylase. Q9NXA8. Purified SirT5, succinyl-peptide AMC, trypsin-coupled fluorescence. AID 652115. 330,000 tested, 1.1% active. inhibition, % at 15 µM; in the data active = inhibition above about 15%
INS-1E GSIS act = GLuc luminescence reporter in INS-1E cells, primary screen for activators of glucose-dependent secretion of insulin; activation, % at 16.6 µM; INS-1E GLuc reporter insulin secretion, 2-3 h; 370,000 tested, 0.61% active; AID 743287;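 active = lowest replicate activation of at least 40%, so every replicate reaches that level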
Casp6 inh = blocks human caspase-6 cleavage activity. purified caspase-6, Z-VEID-R110 cleavage fluorescence. inhibition, % at 12.5 µM. 350,000 tested, 0.53% active;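 active = mean inhibition across replicates at least about 35%, with every replicate also reaching that limit, limit read from the data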
Target sequence (P55212 24-179 limits assumed): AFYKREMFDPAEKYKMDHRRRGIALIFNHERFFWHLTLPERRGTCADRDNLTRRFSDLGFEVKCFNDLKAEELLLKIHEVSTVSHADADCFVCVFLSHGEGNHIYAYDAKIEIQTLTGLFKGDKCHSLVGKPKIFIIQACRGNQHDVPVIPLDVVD
Target sequence (P55212 194-293 limits assumed): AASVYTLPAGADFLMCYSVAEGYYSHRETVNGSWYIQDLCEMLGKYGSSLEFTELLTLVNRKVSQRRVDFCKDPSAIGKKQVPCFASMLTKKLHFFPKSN
FGF22 binding = FGF22 (human) thermal shift binding; 340,000 tested, 1.5% active; Q9HCT0; AID 651658; activity (Tm shift, normalised), % at 9.99 µM; recombinant FGF22 thermal shift, SYPRO orange fluorescence; percent of sucrose octasulfate shift, DMSO zero;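 active = mean Tm shift, scaled 0 neutral to 100 positive control, at about 1.3% or above, every replicate too, limit read from the data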
Target sequence (Q9HCT0 whole entry, looked up): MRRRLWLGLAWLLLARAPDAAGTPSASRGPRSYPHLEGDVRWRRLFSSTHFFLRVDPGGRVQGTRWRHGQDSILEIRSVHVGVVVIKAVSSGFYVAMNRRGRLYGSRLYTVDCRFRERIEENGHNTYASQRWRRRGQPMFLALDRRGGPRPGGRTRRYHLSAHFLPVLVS
A number is an active result; - = inactive; . = not tested or not shown; ! = a repeat was not active. Shown are actives, neighbours in structure and some others; about 3.3% of the full set was active somewhere.

SMILES	ERAP1 HTS inh	SIRT5 inh	INS-1E GSIS act	Casp6 inh	FGF22 binding
O=C1/C(=C/c2ccc([N+](=O)[O-])cc2)Oc2cc(O)ccc21	-	16	-	-	-
CC(C)C(NC(=O)c1ccco1)C(=O)OCC(=O)Nc1ccc(C(N)=O)cc1 (centres undefined)	-	-	-	-	43
COc1ccccc1CN1C(=O)c2ccccc2[C@@]2(Cc3ccccc3N(CCN3CCOCC3)C2=O)[C@@H]1c1ccc(CO)cc1	-	-	.	-	-
O=C(C[C@@H]1CC[C@H]2[C@@H](COC[C@@H](O)CN2Cc2ccncc2)O1)NCc1ccncc1	-	18.6	-	-	-
CCN1CCN(C(=O)c2ccc(C(F)(F)F)cc2)CC1	-	20.3	-	-	-
COc1ccc(CN(C)C[C@H]2Oc3c(NS(=O)(=O)c4ccc(F)cc4)cccc3C(=O)N([C@@H](C)CO)C[C@@H]2C)cc1	-	-	-	-	-
O=[N+]([O-])c1cccc(S(=O)(=O)Nc2cccc(-c3ccc(N4CCOCC4)nn3)c2)c1	-	-	-	-	-
O=C1Nc2ccccc2N(C(=O)c2ccc3ccccc3c2)C1c1nc2ccccc2[nH]1 (centres undefined)	-	16	121	-	-
C[C@H](O)C#Cc1ccc2c(c1)O[C@@H](CN(C)Cc1ccc(-c3ccccc3)cc1)[C@H](C)CN([C@@H](C)CO)S2(=O)=O	-	17!	-	-	-
CCOc1ccc(CN2CCN(C(=O)c3cccc(F)c3)CC2)cc1	-	19	-	-	-
C[C@@H]1CN([C@H](C)CO)C(=O)c2cc(C#CC3CC3)cnc2O[C@@H]1CN(C)C(=O)c1ccccc1	-	-	-	-	-
CN(C)CC(=O)N[C@H]1CC[C@H](CC(=O)NCc2ccccc2F)O[C@H]1CO	-	-	-	-	-
COc1cccc(CN2CCN(C(c3ccccc3)c3ccccc3)CC2)c1O	-	16	.	-	-
O=[N+]([O-])c1cccc(S(=O)(=O)Nc2cccc(-c3ccc(N4CCCC4)nn3)c2)c1	-	-	-	-	-
O=C(NCc1cccnc1)c1c(O)c2cccc3c2n(c1=O)CCC3	-	.	-	-	43
CC(=O)N1CC(=O)N2[C@H](CO)[C@H](c3ccc(-c4ccncc4)cc3)[C@@H]2C1	-	-	-	-	.
CCN(CC(=O)Nc1ccc(NC(C)=O)cc1)C(=O)C(c1ccccc1)c1ccccc1	-	-	-	-	43
CC1=C/C(=N\Nc2ccccc2[N+](=O)[O-])CC(C)(C)C1	-	19	-	-	-
Cc1ccc(S(=O)(=O)N(C)C[C@@H]2OCCCC[C@H](C)Oc3ccc(NC(=O)c4ccccc4)cc3C(=O)N([C@H](C)CO)C[C@@H]2C)cc1	-	-	-	-	-
O=C(CNC(=O)c1cccc(F)c1)OCC(=O)N1CCN(C(=O)c2ccco2)CC1	-	29	-	-	-
O=C(O)C[C@@H]1CC[C@H](NC(=O)Nc2cc(F)ccc2F)[C@H](CO)O1	-	-	-	-	-
CC=Cc1ccc2n(c1=O)C[C@@H]1[C@@H](CO)[C@H](C(=O)NC3CCCC3)N(CCC)[C@H]21 (mixture of isomers)	-	15	-	-	.
COc1ccc(C(=O)Nc2cccnc2Cl)cc1OC	-	-	47	-	-
NC(=O)C(=O)N/N=C/c1c[nH]c2ccc(Br)cc12	-	-	-	-	-
COC(=O)C1=C(C)N(Cc2cccc(C(F)(F)F)c2)C(=NCc2ccc(C(F)(F)F)cc2)NC1c1cccc(F)c1 (centres undefined)	-	.	.	-	-
SMILES	ERAP1 HTS inh	SIRT5 inh	INS-1E GSIS act	Casp6 inh	FGF22 binding
Cc1ccc(OCC(=O)c2c(N)n(C)c(=O)n(C)c2=O)c([N+](=O)[O-])n1	-	-	.	35	-
COc1cccc(CN2[C@@H](CO)[C@H](c3ccccc3)C23CN(C(=O)C2CCCC2)C3)c1	-	26	-	-	.
CCNC(=S)N(Cc1cccs1)Cc1cc2cc(OCC)ccc2[nH]c1=O	.	.	-	.	.
Cn1cc(CN(CCO)Cc2cccs2)c(-c2ccccc2F)n1	-	-	-	-	42.9
Cc1ccc(S(=O)(=O)Nc2ccc3c(c2)C(=O)N([C@@H](C)CO)C[C@H](C)[C@H](CN(C)Cc2ccncc2)OCCCC[C@@H](C)O3)cc1	-	-	-	-	-
O=C(c1ccc2c(c1)OCO2)N1CCc2ccccc21	-	-	-	-	-
O=C(C[C@H]1CC[C@@H]2[C@H](COC[C@H](O)CN2Cc2cccc(F)c2)O1)NCc1cccc(F)c1	-	20.3!	-	-	-
Cc1ccc(-c2ccc3c(c2)O[C@@H](CN(C)C(=O)CC2CC2)[C@@H](C)CN([C@H](C)CO)S3(=O)=O)cc1	-	-	-	-	-
C[C@H]1CN([C@@H](C)CO)C(=O)c2cc(-c3cncnc3)cnc2O[C@H]1CN(C)C(=O)Cc1ccccn1	-	-	-	-	-
O=C1NC(=O)C(=Cc2ccco2)S1	-	.	-	49	-
COC(=O)c1cc([N+](=O)[O-])c(-n2cncn2)c([N+](=O)[O-])c1	-	-	-	-	43
CNC[C@H]1OCCCC[C@H](C)Oc2ccc(NC(=O)Nc3cccc4ccccc34)cc2C(=O)N([C@@H](C)CO)C[C@@H]1C	-	-	-	-	-
Cc1noc(C)c1NC(=O)Nc1ccc2c(c1)C(=O)N([C@@H](C)CO)C[C@@H](C)[C@@H](CN(C)Cc1ccc(C(=O)O)cc1)OCCCC[C@H](C)O2	.	.	-	.	-
CCS(=O)(=O)Nc1cccc(C2=NN(S(C)(=O)=O)C(c3ccccc3)C2)c1 (centres undefined)	-	-	-	-	43.2
C=CCN1C=C2C(=O)C(C)(OC(=O)CCC(=O)OC)C(=O)C=C2C=C1C1CC1 (centres undefined)	-	.	-	-	-
Cc1nc(Nc2nc3ccccc3o2)nc(C)c1C	-	-	-	-	44
CC(=O)N(C)C[C@@H]1Oc2ncc(C#Cc3ccncc3)cc2C(=O)N([C@@H](C)CO)C[C@H]1C	-	-	-	-	-
COc1ccc(-n2c(C)c(C(C)=O)c(C(C)=O)c2C)cc1	-	-	-	39	-
O=C(Nc1ccc(F)cc1)c1cc(-c2ccccc2)no1	-	-	-	-	43
COc1ccc2c3c(n(C)c2c1)[C@H](CO)N(C)CC31CCN(C(=O)c2ccccc2F)CC1	-	-	-	-	-
C[C@H]1CN([C@@H](C)CO)C(=O)c2cc(-c3ccc(C#N)cc3)cnc2O[C@@H]1CN(C)C(=O)CC1CC1	-	-	-	-	-
Cc1ccc(NC(=O)C2C3C=CC4(O3)C2C(=O)N(CCCN2CCCC(C)C2)C4C(=O)NC2CCCCC2)cc1 (centres undefined)	-	17.4	-	-	-
COCc1cc(Sc2ccc(OC)cc2)nc(-c2ccccc2)n1	-	-	-	-	-
